Test results: PubChem BioAssay AID504339 (National Center for Advancing Translational Sciences (NCATS), 2011)
In all, about 390,000 compounds went through this assay and about 17,000 (4.4%) were called active. Not shown: some 8% with an inconclusive outcome. What follows is part of a selection rich in actives, with near analogues and random picks from the rest. A number with no mark means an inactive call. Calls follow the shape of the dose curve; as a rule, active = well fitted inhibition curve with a large enough effect; inconclusive = small, poorly fitted or top-dose-only effect; inactive = no such curve, though single readings can be large or run the other way.

molecular target: Lysine-specific demethylase 4A (Homo sapiens) (UniProt O75164); experiment: qHTS Assay for Inhibitors of JMJD2A-Tudor Domain; conditions: AlphaScreen JMJD2A-Tudor / H3K4me3 peptide binding; series mostly up to 114 µM; activity change, negative = inhibition: at the top concentration; also: nearly all actives have a fitted effect of over 50% in size
Description: JMJD2A is a jumonji-domain-containing lysine demethylase that uses Fe(II) together with 2-OG to effect oxidative demethylation of histones. Methylation is one of many […] modification that affect epigenetic transcription. […] It is proposed that the functions of JmjD2A binding to the histones, is to maintain marks after they are installed and to spread the modifications by […], establishing a self-propagating cycle for rapid methylation over a large area of chromatin. […] Thus, small molecule targeting of the JMJD2A-tudor domain interaction with its target methylhistone mark is expected to enable sophisticated experiments probing the fine regulatory pathways leading to selective demethylation of a given methyllysine locus based on the methylation state of adjacent histone marks. A quantitative high throughput AlphaScreen has been developed to identify small molecule inhibitors based on a protocol published by NCGC and SGC [4].
Although AlphaScreen has significant advantages with its utility in a variety of epigenetic target assays, the primary screening data provided in this deposition should be used with caution due to the prevalence of screening artifacts. The top compound concentration tested was high (>100uM) in this assay, which increases number of actives and potential artifacts. An AlphaScreen counterscreen is highly recommended to be run against any putative actives to eliminate non-specific artifacts. Alternatively, one can use other AlphaScreen assays in PubChem to filter out promiscuous hits.
[1] Lee, J. et al. Distinct binding modes specify the recognition of methylated histone H3K4 and H4K20 by JMJD2A-tudor. Nat Struct Mol Biol. 15(1); 109-11. 2008. PMID: 18084306
[2] Yasgar, et al. Compound Management for Quantitative High-Throughput Screening. JALA. 2008 Apr;13(2):79-89. PMID: 18496600
[3] Inglese, et al. Quantitative high-throughput screening: a titration-based approach that efficiently identifies biological activities in large chemical libraries. Proc Natl Acad Sci. 1;103(31):11473-8. 2006. PMID: 16864780
[4] Quinn et al. A homogeneous method for investigation of methyl-dependent protein-protein interactions in epigenetics. Nucleic Acids Res., 38(2):e11. 2010. PMID: […]
[5] Baell,Holloway. New substructure filters for removal of pan assay interference compounds (PAINS) from screening libraries and for their exclusion in bioassays. J Med Chem. 53(7):2719-40. 2010. PMID: 20131845
NIH Molecular Libraries Probe Production Network [MLPCN]
NIH Chemical Genomics Center [NCGC]
Structural Genomics Consortium (SGC)
To each well of a 1,536w plate, 2ul of JMJD2A-Tudor (final 100nM) and 1ul biotinylated histone peptide methylated at Lys4 [b-H3(1-18)K4me3] (final 50nM) were added in 1x PBS buffer, pH 7.4, containing 0.01% Tween-20, using a nanoliter dispenser. Formation of a protein-peptide complex proceeded at room temperature for 30 min. A Kalypsys pin-tool transferred 23nl of library compound solution in DMSO to each well. Following a 30 min incubation of the protein-peptide complex with compounds at room temperature, a mixture of 40 µg/mL each streptavidin-coated donor and nickel chelate acceptor AlphaScreen beads (final 10 µg/mL) was added in a 1ul dispense for a final volume of 4ul, followed by a brief centrifugation (1000 rpm, 1 min). Plates were incubated protected from the light for 20 min at room temperature. Microplates were then read on an EnVision multilabel plate reader using the 1,536 plate HTS AlphaScreen aperture (excitation time 80 ms, measurement time 240 ms).
% is scaled to controls: 0 for no effect and ±100 for the full control effect; potency is read from the fitted curve at half-maximal effect.

Lysine-specific demethylase 4A (Homo sapiens), sequence (O75164 whole entry, looked up, the tested form may be a part): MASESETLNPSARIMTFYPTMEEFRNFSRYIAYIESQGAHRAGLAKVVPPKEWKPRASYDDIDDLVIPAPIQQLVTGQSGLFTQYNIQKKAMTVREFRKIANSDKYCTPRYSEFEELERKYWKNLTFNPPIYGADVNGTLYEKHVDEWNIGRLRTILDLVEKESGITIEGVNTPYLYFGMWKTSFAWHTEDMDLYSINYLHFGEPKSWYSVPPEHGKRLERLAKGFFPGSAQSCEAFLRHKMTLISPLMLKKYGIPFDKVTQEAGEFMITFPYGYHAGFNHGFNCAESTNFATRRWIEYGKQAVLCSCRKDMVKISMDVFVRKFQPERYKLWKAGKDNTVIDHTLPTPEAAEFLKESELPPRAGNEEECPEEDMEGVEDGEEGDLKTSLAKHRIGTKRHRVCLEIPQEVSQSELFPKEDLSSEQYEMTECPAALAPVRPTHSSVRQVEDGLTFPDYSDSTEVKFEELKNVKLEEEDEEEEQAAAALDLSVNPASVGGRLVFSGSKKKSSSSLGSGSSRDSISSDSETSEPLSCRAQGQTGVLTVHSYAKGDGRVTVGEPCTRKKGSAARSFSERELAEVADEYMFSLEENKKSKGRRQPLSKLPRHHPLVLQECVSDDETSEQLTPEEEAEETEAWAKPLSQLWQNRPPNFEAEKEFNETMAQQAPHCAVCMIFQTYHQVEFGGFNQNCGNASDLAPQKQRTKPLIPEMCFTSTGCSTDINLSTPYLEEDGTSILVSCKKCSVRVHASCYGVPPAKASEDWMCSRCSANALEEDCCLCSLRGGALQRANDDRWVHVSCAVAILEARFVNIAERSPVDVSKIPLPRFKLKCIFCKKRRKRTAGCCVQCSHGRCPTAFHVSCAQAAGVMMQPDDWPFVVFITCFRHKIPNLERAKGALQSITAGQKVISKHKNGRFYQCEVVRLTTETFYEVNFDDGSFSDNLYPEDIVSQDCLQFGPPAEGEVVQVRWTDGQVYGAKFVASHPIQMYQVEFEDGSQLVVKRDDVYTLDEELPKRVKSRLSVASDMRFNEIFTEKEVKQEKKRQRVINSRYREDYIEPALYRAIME

Structure (SMILES) | activity change, negative = inhibition | Potency
CCC(=O)c1ccc(OCC(=O)Nc2ccc(N3CCCCC3)cc2)cc1 | -7.05% (inactive) | –
CCOc1ccc(NC(=O)c2c(NC(=O)Cc3ccccc3)sc3c2CCC(C)C3)cc1 (stereo not drawn) | -34% (inactive) | –
O=S1(=O)CCN(Cc2ccccc2Cl)CC1 | -8.11% (inactive) | –
C/C(CC(=O)NC(C)c1ccccc1)=N\NC(N)=S (stereo not drawn) | – | 31.6 µM (active)
O=C(NCCCn1ccnc1)c1ccccc1F | -17.2% (inactive) | –
CCc1nnc(SCc2c(F)cccc2Cl)c2cc3sccc3n12 | -16.5% (inactive) | –
CCc1nc(-c2cc(S(=O)(=O)N3CCN(c4ccc(OC)cc4)CC3)ccc2OC)no1 | – | 79.4 µM (active)
CCOC(=O)c1c(C)[nH]c(CCC(=O)Nc2ccc(OC)c(OC)c2)c1C | -27.9% (inactive) | –
C#CC(C)(CC)NC(=O)Cn1nnc(-c2ccc(OCc3c(F)cccc3Cl)cc2)n1 (stereo not drawn) | -20.5% (inactive) | –
COc1ccc(-c2nc(CN3CCN(c4ncccn4)CC3)c(C)o2)cc1C | -29.1% (inactive) | –
COc1ccc(C)cc1N(CC(=O)N1CCC(C)CC1)S(=O)(=O)c1ccc(C)cc1 | -29.4% (inactive) | –
O=C(Cn1cc(C(F)(F)F)ccc1=O)N/N=C/c1ccc(Cl)cc1Cl | -21.3% (inactive) | –
CCN(c1ccc(NC(=O)COC(=O)CCc2nc3ccccc3n2-c2ccccc2)cc1)C(C)C | – | 11.2 µM (active)
CCCCN1C(=O)/C(=C/C=C2/C=Cc3ccccc3N2CC)SC1=S | -28.7% (inactive) | –
Cc1cc(C)n2nc(SCC(=O)NC(=O)NCc3ccco3)nc2n1 | – | 20 µM (active)
O=C(c1ccco1)n1nc(-c2ccc(Cl)cc2)nc1NCc1ccccc1 | 3.78% (inactive) | –
COc1ccc(CNC(=O)CSc2n[nH]c(-c3ccc(F)cc3)n2)cc1 | -17.5% (inactive) | –
CCC(=O)N1CCc2cc(S(=O)(=O)NC(CC(C)C)C(=O)NCCc3cccc(C)c3)ccc21 (stereo not drawn) | -1.67% (inactive) | –
CCOc1ccccc1/C=c1\sc2nc(-c3ccco3)nn2c1=O | – | 56.2 µM (active)
Cc1cccc(NC(=O)CSc2nc(-c3ccco3)cc(C(F)(F)F)n2)c1C | 11.7% (inactive) | –
O=C(CC(=O)N/N=C\c1ccc(F)cc1)NCCc1ccccc1 | 4.75% (inactive) | –
Cc1c(NC(=O)Cc2ccccc2)cccc1-c1nc2cccnc2s1 | -22.5% (inactive) | –
COc1ccc(CCCc2nnc(SCc3nc4ccccc4c(=O)[nH]3)n2C)cc1 | – | 15.8 µM (active)
COc1ccc(Cn2cc(C(=O)c3ccc(C)cc3)c(=O)c3cc(OC)c(OC)cc32)cc1 | -31.3% (inactive) | –

Structure (SMILES) | activity change, negative = inhibition | Potency
CCN(CC)/[N+]([O-])=N/Oc1cc(O/[N+]([O-])=N/N2CCCC2CO)c([N+](=O)[O-])cc1[N+](=O)[O-] (stereo not drawn) | – | 20 µM (active)
O=C(Nc1ccc(S(=O)(=O)N2CCC(c3nc4ccccc4s3)CC2)cc1)c1ccccc1F | 1.99% (inactive) | –
COc1ccc(NCc2nnc(SCc3ccccc3)n2-c2ccc(OC)cc2)cc1 | – | 50.1 µM (active)
CCOc1ccc(CNC(=O)C2CCN(c3nnc(-n4cccc4CNc4ccc(C)cc4)s3)CC2)cc1OC | 0.364% (inactive) | –
Cc1ccc(CNC(=O)CCNS(=O)(=O)c2ccc3c(c2)oc(=O)n3C)cc1 | -5.3% (inactive) | –
Cc1ccc(-n2c(=O)c3cccnc3n2CC(=O)NCc2ccc(F)cc2)cc1C | 3.75% (inactive) | –
N#Cc1nc(Nc2cc(F)cc(Cl)c2)nc(NC2CCCC2)n1 | -3.42% (inactive) | –
N#Cc1c(N2CCCCC2)nc(N)c2c(N)nc(SCC(=O)O)cc12 | – | 50.1 µM (active)
Cc1ccc(Cl)cc1NC(=O)CSc1nccn1C | -11.9% (inactive) | –
CCOc1ccccc1C(=O)Nc1ccc(S(=O)(=O)N2CCCCC2c2cccnc2)cc1 (stereo not drawn) | -15.2% (inactive) | –
COc1ccc(Cn2c(=S)[nH]c3cc(C(=O)NCCCN4CCOCC4)ccc3c2=O)cc1 | -18.9% (inactive) | –
CN1CCN(CCCCOc2cccc3ccccc23)CC1 | -30.3% (inactive) | –
CC(C)CC(=O)N1CCC(O)(CS(=O)(=O)Cc2ccccc2)CC1 | -11.5% (inactive) | –
CCCCN(C)S(=O)(=O)c1ccc(C(=O)Nc2sc3c(c2C(N)=O)CC(C)(C)NC3(C)C)cc1 | -27.5% (inactive) | –
CCOC(=O)C1CCCN(CC(=O)Nc2cc(C)c3c(=O)oc4ccccc4c3n2)C1 (stereo not drawn) | -12% (inactive) | –
Cc1ccccc1CNC(=O)C(=O)NCC(c1cccs1)S(=O)(=O)c1cccs1 (stereo not drawn) | -14.3% (inactive) | –
O=C(CN1C(=O)/C(=C\c2ccc(C(F)(F)F)cc2)Sc2ccccc21)NCc1ccco1 | -13.2% (inactive) | –
COC(=O)c1ccc(NC(=O)CCc2c(C)nn(-c3ccc(N4CCCC4)nn3)c2C)cc1 | -28% (inactive) | –
COc1ccc(CCNC(=O)c2cn(C)c3ccc(S(=O)(=O)N(C)C4CCCCC4)cc3c2=O)cc1OC | -4.33% (inactive) | –
Cc1ccc(NC(=O)CSc2nc3c([nH]c4ccccc43)c(=O)n2-c2ccccc2)cc1Cl | -10% (inactive) | –
Cc1cc(C)c2c(-c3ccc(F)cc3)c(C#N)c(=O)n(C)c2n1 | -9.54% (inactive) | –
Cc1cc(NC(=O)c2cccc(Cl)c2)ccc1-c1cc2ccccc2oc1=O | -15% (inactive) | –
COc1ccccc1Nc1ncnc2c1oc1ccccc12 | 17.7% (inactive) | –
Cc1cc(OCC(=O)NCC2(N(C)C)CCCCC2)cc(C)c1Cl | -11.6% (inactive) | –
